Data: PubChem BioAssay AID1159580 (chemical genetic matrix, 2015)
“And” between values parts separate entries of the source, which are not always exact repeats. Equal entries are not always repeated. The campaign covered roughly 5,500 compounds. About 2,000 (36%) were called active. About 18% were inconclusive and are not listed. Rule as the data show it: active = normalized growth mostly below about 0.91 (no sharp cut-off); inconclusive = no clear call, values can overlap the other calls; inactive = mostly above about 0.92. The list shows a part of the results.

Assay: chemical genetic growth profiling, strain panel (AID 1159580);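 also: tested at 20 µM; growth read once vehicle control cultures reached saturation at 30 °C; 1 = growth at the plate median or of vehicle wells; lower values mean less growth of the strain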
Details: S. cerevisiae deletion strains, growth OD

Measured: normalized growth

CC(C(=O)O)c1ccc(N2Cc3ccccc3C2=O)cc1 (configuration not stated)
inactive: locus YAL021C, strain ccr4, hits give low values 0.994 | locus YAL026C, strain drs2, hits give low values 1 | locus YAL030W, strain snc1, hits give low values 0.994 | locus YBL061C, strain skt5, hits give low values 0.983 | locus YBR009C, strain hhf1, hits give low values 0.97 | locus YBR021W, strain FUR4, hits give low values 1.01 | locus YBR023C, strain chs3, hits give low values 0.966 | locus YBR171W, strain sec66, hits give low values 0.971 | locus YBR229C, strain ROT2, hits give low values 1.01 | locus YBR231C, strain swc5, hits give low values 0.993 | locus YBR279W, strain paf1, hits give low values 0.972 | locus YCL011C, strain gbp2, hits give low values 0.946 | locus YCL016C, strain dcc1, hits give low values 0.956 | locus YCL029C, strain bik1, hits give low values 0.996 | locus YCL061C, strain MRC1, hits give low values 0.986 | locus YCL069W, strain vba3, hits give low values 0.994 | locus YCR088W, strain abp1, hits give low values 0.987 | locus YDL005C, strain med2, hits give low values 0.991 | locus YDL035C, strain GPR1, hits give low values 1.02 | locus YDL040C, strain nat1, hits give low values 0.989 | locus YDL074C, strain BRE1, hits give low values 1.02 | locus YDL101C, strain DUN1, hits give low values 1.01 | locus YDL185W, strain tfp1, hits give low values 0.989 | locus YDL192W, strain arf1, hits give low values 0.99 | locus YDR001C, strain nth1, hits give low values 0.99 | locus YDR069C, strain doa4, hits give low values 0.993 | locus YDR101C, strain arx1, hits give low values 1 | locus YDR137W, strain rgp1, hits give low values 0.988 | locus YDR159W, strain sac3, hits give low values 1.05 | locus YDR162C, strain NBP2, hits give low values 1.01 | locus YDR195W, strain ref2 1.01 | locus YDR297W, strain sur2, hits give low values 0.99 | locus YDR318W, strain mcm21, hits give low values 0.99 | locus YDR334W, strain swr1, hits give low values 0.986 | locus YDR335W, strain msn5, hits give low values 0.993 | locus YDR388W, hits give low values 0.992 | locus YDR392W, strain spt3, hits give low values 0.988 | locus YDR502C, strain sam2, hits give low values 1 | locus YEL003W, strain gim4, hits give low values 1.01 | locus YEL037C, strain rad23, hits give low values 0.975 | locus YEL061C, strain CIN8 (second series), hits give low values 0.99 | locus YEL061C, strain CIN8, hits give low values 1.01 | locus YER015W, strain faa2, hits give low values 1 | locus YER016W, strain bim1, hits give low values 0.993 | locus YER110C, hits give low values 0.994 | locus YER111C, strain swi4, hits give low values 0.985 | locus YER155C, strain BEM2 (second series), hits give low values 0.948 | locus YER155C, strain BEM2, hits give low values 1.02 | locus YER167W, strain BCK2, hits give low values 1.01 | locus YFR010W, strain ubp6, hits give low values 1 | locus YGL078C, strain dbp3, hits give low values 0.985 | locus YGL086W, strain mad1, hits give low values 1.01 | locus YGL167C, strain pmr1, hits give low values 0.991 | locus YGL173C, strain kem1, hits give low values 0.997 | locus YGL227W, strain vid30, hits give low values 0.988 | locus YGL240W, strain doc1, hits give low values 1 | locus YGL248W, strain PDE1, hits give low values 1.02 | locus YGL253W, strain hxk2, hits give low values 1 | locus YGR135W, strain pre9, hits give low values 0.971 | locus YGR252W, strain gcn5, hits give low values 0.938 | locus YHR013C, strain ard1, hits give low values 0.961 | locus YHR027C, strain rpn1, hits give low values 0.986 | locus YHR030C, strain SLT2, hits give low values 1.01 and 0.993 | locus YHR079C, strain IRE1 (second series), hits give low values 1.01 | locus YHR079C, strain IRE1, hits give low values 0.987 | locus YHR094C, strain hxt1, hits give low values 0.987 | locus YHR129C, strain ARP1, hits give low values 1.02 | locus YHR142W, strain chs7, hits give low values 0.941 | locus YHR200W, strain rpn10, hits give low values 1 | locus YIL066C, strain RNR3, hits give low values 1.02 | locus YIL073C, strain SPO22, hits give low values 1 | locus YIL125W, strain kgd1, hits give low values 0.984 | locus YIR030C, strain dcg1, hits give low values 0.996 | locus YJL092W, strain hpr5, hits give low values 0.959 | locus YJL095W, strain BCK1 (second series), hits give low values 0.994 | locus YJL095W, strain BCK1, hits give low values 1.01 and 0.986 | locus YJL115W, strain asf1, hits give low values 0.982 | locus YJL129C, strain trk1, hits give low values 0.965 | locus YJL134W, strain LCB3, hits give low values 1.01 | locus YJL154C, strain vps35, hits give low values 0.987 | locus YJL164C, strain tpk1, hits give low values 0.988 | locus YJL166W, strain qcr8, hits give low values 0.987 | locus YJL168C, strain set2, hits give low values 0.98 | locus YJL187C, strain SWE1 (second series), hits give low values 1.01 | locus YJL187C, strain SWE1, hits give low values 0.993 | locus YJR043C, strain POL32, hits give low values 1.02 | locus YJR066W, strain TOR1, hits give low values 0.914
